Measurements as given in PubChem BioAssay (NCI).
This is part of a sample that, as a whole, favours compounds with a hit. Of some 79,000 tested, about 15% had one in any assay. A number with no mark means an inactive call. Active and inactive are the calls of the source. Rule as the data show it: active = growth inhibition above about 70%; inactive = the rest.

Assays:
[1] = NCI Yeast Anticancer Drug Screen. Data for the rad50 strain (AID 155);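 also: 0% = growth of vehicle-only cultures of the same strain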; conditions: S. cerevisiae rad50 strain growth inhibition; at 50.0 µM; active compounds read high
Procedure, shortened: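 Yeast carrying a defined DNA repair defect were exposed to test compounds, and growth was compared with vehicle-treated controls to give percent inhibition.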

[2] = NCI Yeast Anticancer Drug Screen. Data for the mec2-1 strain (AID 157); conditions: S. cerevisiae mec2-1 strain, at 50.0 µM, active compounds read high
Procedure, shortened: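 Using mec2-1 yeast: add compound, measure growth, express inhibition versus vehicle-treated cultures.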

[3] = NCI Yeast Anticancer Drug Screen. Data for the sgs1 mgt1 strain (AID 161);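 also: 0% = growth of cultures given vehicle only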; conditions: S. cerevisiae sgs1 mgt1 strain, at 50.0 µM, active compounds read high
Procedure, shortened: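 This yeast growth screen uses a strain with defined DNA-repair lesions; compound-treated growth is compared with vehicle-treated growth.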

[4] = NCI Yeast Anticancer Drug Screen. Data for the cln2 rad14 strain (AID 165);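 also: 0% = growth equal to vehicle treated cultures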; conditions: S. cerevisiae cln2 rad14 strain, at 50.0 µM, active compounds read high
Procedure, shortened: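 Yeast strain cln2 rad14, bearing defects in cell cycle control and DNA repair, serves as the test system; values reflect growth inhibition compared with vehicle.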

[5] = NCI Yeast Anticancer Drug Screen. Data for the bub3 strain (AID 167); conditions: S. cerevisiae bub3 mutant strain, at 50.0 µM, active compounds read high
Procedure, shortened: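 Compounds were applied to a genetically altered yeast strain carrying a cell-cycle control defect. Growth inhibition was scored against vehicle-treated controls.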

[6] = NCI Yeast Anticancer Drug Screen. Data for the mlh1 rad18 strain (AID 175); conditions: S. cerevisiae mlh1 rad18 strain growth inhibition; at 50.0 µM; active compounds read high
Procedure, shortened: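 Steps: expose repair-defective yeast to compound; measure growth; express inhibition against vehicle-treated controls.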

Question: For `O=S(=O)(Nc1ncccn1)c1ccc(N=NSC2=NC=NC3=NC=NC32)cc1` (stereo not given), which growth inhibition [1] is on record?
Answer: 21.3%

Question: And the growth inhibition [2]?
Answer: 17.4%

Question: What about the growth inhibition [3] of the same compound?
Answer: 20.5%

Question: What about the growth inhibition [4] of the same compound?
Answer: 4%

Question: And the growth inhibition [5]?
Answer: 0.05%

Question: What about the growth inhibition [6] of the same compound?
Answer: 11.8%

Question: For `CCN(CC)CCO/N=C(\c1ccccc1)c1ccccn1`, which growth inhibition [1] is on record?
Answer: 4.6%

Question: And the growth inhibition [2]?
Answer: -5.95%

Question: What about the growth inhibition [3] of the same compound?
Answer: 16.9%

Question: What about the growth inhibition [4] of the same compound?
Answer: -78.3%

Question: What about the growth inhibition [5] of the same compound?
Answer: 10.7%

Question: What about the growth inhibition [6] of the same compound?
Answer: 1.2%

Question: Which results are given for `COc1cc(O)c2c(c1)C(=O)c1cc3c(c(O)c1C2=O)CC(OC)C(C)(O)C3O` (stereo not given)?
Answer: growth inhibition [1]: 90.5% (active); growth inhibition [2]: 91.3% (active); growth inhibition [3]: 91.8% (active); growth inhibition [4]: 88.5% (active); growth inhibition [5]: 91.8% (active); growth inhibition [6]: 91.2% (active)

Question: With `C/C(=N\O)C1(C)CC=CCC1C(=O)O` (stereo not given) as the compound, how does the growth inhibition [1] read?
Answer: -4.8%

Question: And the growth inhibition [2]?
Answer: 4.5%

Question: What about the growth inhibition [3] of the same compound?
Answer: 2.8%

Question: What about the growth inhibition [4] of the same compound?
Answer: 19.2%

Question: What about the growth inhibition [5] of the same compound?
Answer: -11.3%

Question: And the growth inhibition [6]?
Answer: 1.4%

Question: For `COC1(C)CCC2(O)C(=O)OC3C(O)COC32O1` (stereo not given), which growth inhibition [1] is on record?
Answer: -3.45%

Question: What about the growth inhibition [2] of the same compound?
Answer: -4.9%

Question: What about the growth inhibition [3] of the same compound?
Answer: 2.55%

Question: What about the growth inhibition [4] of the same compound?
Answer: -1.3%

Question: What about the growth inhibition [5] of the same compound?
Answer: -1.85%

Question: What about the growth inhibition [6] of the same compound?
Answer: -4.55%

Question: For `COC(=O)c1cc(C(=O)OC)c(C/C(=N/NC(=O)C[N+](C)(C)C)C(=O)Nc2cccc(C(F)(F)F)c2)nc1C/C(=N/NC(=O)C[N+](C)(C)C)C(=O)Nc1cccc(C(F)(F)F)c1`, which growth inhibition [1] is on record?
Answer: -14.5%

Question: What about the growth inhibition [2] of the same compound?
Answer: -1.45%

Question: And the growth inhibition [3]?
Answer: -11.6%

Question: And the growth inhibition [4]?
Answer: 17.1%

Question: What about the growth inhibition [5] of the same compound?
Answer: 11.4%

Question: What about the growth inhibition [6] of the same compound?
Answer: -2.3%

Question: With `N#CC1C(=O)NC(=O)C(C#N)C1C1C(=O)NC2CCCCC21` (stereo not given) as the compound, how does the growth inhibition [1] read?
Answer: 41.2%

Question: What about the growth inhibition [2] of the same compound?
Answer: 5%

Question: What about the growth inhibition [3] of the same compound?
Answer: 17.2%

Question: What about the growth inhibition [4] of the same compound?
Answer: 23.2%

Question: And the growth inhibition [5]?
Answer: 11.1%

Question: What about the growth inhibition [6] of the same compound?
Answer: 32.8%

Question: Which results are given for `Cc1ccc(NC(=O)CC/C(CC(=O)C(C)(C)C)=N\Nc2ccc([N+](=O)[O-])cc2[N+](=O)[O-])cc1C`?
Answer: growth inhibition [1]: 18.6%; growth inhibition [2]: -3.55%; growth inhibition [3]: -11.7%; growth inhibition [4]: 4%; growth inhibition [5]: 7.8%; growth inhibition [6]: -18.3%

Question: Which results are given for `COc1cccc2c1CCC1=CC(=O)CCC12C` (stereo not given)?
Answer: growth inhibition [1]: 22.1%; growth inhibition [2]: 5.5%; growth inhibition [3]: 17.9%; growth inhibition [4]: 28.8%; growth inhibition [5]: 16.9%; growth inhibition [6]: -0.65%

Question: For `COc1ccccc1-c1cc(=O)c2cc(C)c(C)c(C(=O)O)c2o1`, which growth inhibition [1] is on record?
Answer: 7.05%

Question: And the growth inhibition [2]?
Answer: 3.95%

Question: And the growth inhibition [3]?
Answer: 18.6%

Question: What about the growth inhibition [4] of the same compound?
Answer: 29.7%

Question: And the growth inhibition [5]?
Answer: 7.35%

Question: What about the growth inhibition [6] of the same compound?
Answer: 11.8%

Question: Which results are given for `C/C(CC(=O)Nc1ccc(C)c(C)c1)=N\NC(N)=O`?
Answer: growth inhibition [1]: -31.9%; growth inhibition [2]: -28.6%; growth inhibition [3]: -0.7%; growth inhibition [4]: -5.35%; growth inhibition [5]: -22%; growth inhibition [6]: -24.2%

Question: Which growth inhibition [1] does the source give for `N=C1N=Nc2nc(C(C(=O)c3cccc4ccccc34)c3nc4n(c3O)C(=N)N=N4)c(O)n21` (stereo not given) here?
Answer: 19.5%

Question: And the growth inhibition [2]?
Answer: 1.35%

Question: What about the growth inhibition [3] of the same compound?
Answer: 14.2%

Question: What about the growth inhibition [4] of the same compound?
Answer: 22.1%

Question: What about the growth inhibition [5] of the same compound?
Answer: 0.9%

Question: What about the growth inhibition [6] of the same compound?
Answer: 26.2%

Question: Which growth inhibition [1] does the source give for `O=C(NCCCCCCNC(=O)Oc1ccccc1F)Oc1ccccc1F` here?
Answer: -13.6%

Question: What about the growth inhibition [2] of the same compound?
Answer: -14.5%

Question: What about the growth inhibition [3] of the same compound?
Answer: -6.5%

Question: And the growth inhibition [4]?
Answer: -0.05%

Question: What about the growth inhibition [5] of the same compound?
Answer: 6.4%

Question: What about the growth inhibition [6] of the same compound?
Answer: -20.9%

Question: With `C=CCCCCCCCCC1OCC(CC)C(CCC)O1` (stereo not given) as the compound, how does the growth inhibition [1] read?
Answer: 5.65%

Question: What about the growth inhibition [2] of the same compound?
Answer: 10.1%

Question: And the growth inhibition [3]?
Answer: -2.8%

Question: What about the growth inhibition [4] of the same compound?
Answer: 47.5%

Question: And the growth inhibition [5]?
Answer: 26.5%

Question: What about the growth inhibition [6] of the same compound?
Answer: 39.3%

Question: For `O=[N+]([O-])c1ccc(N/N=C2\CCC3CC23)c([N+](=O)[O-])c1` (stereo not given), which growth inhibition [1] is on record?
Answer: 1%

Question: And the growth inhibition [2]?
Answer: -15.2%

Question: And the growth inhibition [3]?
Answer: -2.15%

Question: And the growth inhibition [4]?
Answer: -1.35%

Question: What about the growth inhibition [5] of the same compound?
Answer: -0.55%

Question: And the growth inhibition [6]?
Answer: -21.9%

Question: With `Cc1cc(OCCCCCCC[N+](C)(C)Cc2ccc([N+](=O)[O-])o2)c(C(C)C)cc1Cl` as the compound, how does the growth inhibition [1] read?
Answer: 99.6% (active)

Question: What about the growth inhibition [2] of the same compound?
Answer: 99.8% (active)

Question: What about the growth inhibition [3] of the same compound?
Answer: 99.8% (active)

Question: And the growth inhibition [4]?
Answer: 99.6% (active)

Question: What about the growth inhibition [5] of the same compound?
Answer: 99.5% (active)

Question: What about the growth inhibition [6] of the same compound?
Answer: 99.7% (active)

Question: For `CCC(O)C(C)(C)N` (stereo not given), which growth inhibition [1] is on record?
Answer: 13.4%

Question: What about the growth inhibition [2] of the same compound?
Answer: -7.8%

Question: What about the growth inhibition [3] of the same compound?
Answer: 2.7%

Question: What about the growth inhibition [4] of the same compound?
Answer: -6.45%

Question: And the growth inhibition [5]?
Answer: 4.45%

Question: What about the growth inhibition [6] of the same compound?
Answer: 0.4%

Question: With `COc1ccc(Nc2ccnc(N)n2)cc1` as the compound, how does the growth inhibition [1] read?
Answer: 5.15%

Question: What about the growth inhibition [2] of the same compound?
Answer: -27.4%

Question: And the growth inhibition [3]?
Answer: 1.25%

Question: And the growth inhibition [4]?
Answer: -0.35%

Question: What about the growth inhibition [5] of the same compound?
Answer: 14.2%

Question: What about the growth inhibition [6] of the same compound?
Answer: -13.2%

Question: What does the source list for `COc1cc2c(cc1OC)CN1CCc3ccccc3CC1C2` (stereo not given)?
Answer: growth inhibition [1]: 15.3%; growth inhibition [2]: -73.3%; growth inhibition [3]: -16.8%; growth inhibition [4]: -5.1%; growth inhibition [5]: -33.5%; growth inhibition [6]: -33.7%

Question: With `CCCCC(O)c1ccc[n+]([O-])c1` (stereo not given) as the compound, how does the growth inhibition [1] read?
Answer: 4.3%

Question: And the growth inhibition [2]?
Answer: -21%

Question: What about the growth inhibition [3] of the same compound?
Answer: 0.6%

Question: What about the growth inhibition [4] of the same compound?
Answer: 2.95%

Question: What about the growth inhibition [5] of the same compound?
Answer: -3.4%

Question: What about the growth inhibition [6] of the same compound?
Answer: 3.95%
